Our source for the Potency and activation values is PubChem BioAssay (NCATS).

Inconclusive results are not listed. Entries that show only a call come without a potency. A number with no mark means an inactive call. Activity calls are given as the source filed them. Calls follow the shape of the dose curve; as a rule, active = well fitted activation curve with a large enough effect; inconclusive = small, poorly fitted or top-dose-only effect, or another doubt; inactive = no such curve, though single readings can be large or run the other way.
Potency is read from the fitted curve at half-maximal effect.

In the test the target is Rap guanine nucleotide exchange factor 3 (Homo sapiens) (UniProt O95398). In words: Counterscreen qHTS for agonist of cAMP-regulated guanine nucleotide exchange factor 3 (EPAC1) (AID 1645889). Also: nearly all actives have a fitted effect of over 40% in size. The following applies: EPAC1 Rap1B-BODIPY-GDP exchange, fluorescence; series mostly up to 154 µM. From the text: Assay Provider (PI): Xiaodong Cheng Ph.D. The University of Texas Medical Branch, […], TX MLPCN Grant: NS066510 In multi-cellular eukaryotic organisms, the effects of cAMP are transduced by two ubiquitously-expressed intracellular cAMP receptors, the classic protein kinase A/cAMP-dependent protein kinase (PKA/cAPK) and the more recently discovered exchange protein directly activated by cAMP/cAMP-regulated guanine nucleotide exchange factor (EPAC/cAMP-GEF). Both PKA and EPAC are ubiquitously expressed in all tissues, and an increase in intracellular cAMP levels will lead to the activation of both PKA and EPAC. Therefore, careful dissections of the individual role and relative contribution of EPAC and PKA within the overall cAMP signaling in various model systems are critical for further elucidating the mechanism of cAMP signaling. To date no EPAC-specific antagonists and agonist, as well as isoform-specific agonists have been reported, and developing EPAC-specific pharmacological probes to determine the physiological functions that EPAC play in the overall cAMP-mediated signaling remains a major challenge within the research field. Furthermore, identified regulators of EPAC may lead to new mechanism-based therapeutic strategies specifically targeting the EPAC / cAMP-signaling components as EPAC has been implicated to play important roles in major human pathological conditions such as diabetes, heart disease, and cancer. This qHTS will be used to screen the Molecular Libraries Small Molecule Repository (MLSMR) as a concentration-titration series using the NCGC unique quantitative screening (qHTS) platform to find activators for EPAC1. In addition, this assay will also be used as a counterscreen for the EPAC2 qHTS. This fluorescent based assay is developed and validated for EPAC1 that measures exchange using EPAC effector Rap1 complex with BODIPY-GDP, a GDP analog with a tethered fluorophores. Activators are identified by monitoring the change in fluorescence signal as the exchanged free BODIPY-GDP has a reduced fluorescence compared to Rap1-bound BODIPY-GDP. Increase in signal (activation) is the desired outcome for the EPAC1 agonist while no activity in this assay is desired for the EPAC2 agonist counterscreen. Reference: [1] de Rooij, J., Zwartkruis, F. J., Verheijen, M. H., Cool, R. H., Nijman, S. M., Wittinghofer, A., and Bos, J.L. (1998) Nature 396, 474-477. Kawasaki, H., Springett, G. M., Mochizuki, N., Toki, S., Nakaya, M., Matsuda, M., Housman, D. E., and Graybiel, A. M. (1998) Science 282, 2275-2279.
EPAC1 Counterscreen PROTOCOL TABLE SEQUENCE No. (e.g., 1, 2, 3, etc.); […] (e.g., Cells, Incubation, Reagent, etc.); VALUE and DESCRIPTION. 1. Reagent. 3 uL. [1x] 250 nM Rap1B-BODIPY-GDP, and 50 uM GDP. 2a. Compound. 23 nL. Control 6,572 uM cAMP (working concentration). 2b, 2c. Compound. 23 nL. Control activator and inhibitor; 234 - 30,000 uM cAMP and 16.4 - 10,000 uM. 2d. Compound. 46 nL. MLSMR follow-up library; 0.64 - 10,000 uM. 3. Time. 15 sec, 1000rpm. Centrifuge. 4. Time. 5 min. Incubation at room temperature. 5. Detector. Fluorescence. (Read 1), Ex/Em = 480 nm / 540 nm. 6. Time. 30 min. Incubation at room temperature. 7. Detector. Fluorescence. (Read 2), Ex/Em = 480 nm/ 540 nm. 8. Reagent. 1uL. Dispense either [4x] 10 uM cAMP or buffer. 9. Time. 15 sec, 1000 rpm. Centrifuge. 10. Time. 5 min. Incubation at room temperature. 11. Detector. Fluorescence. (Read 3), Ex/Em = 480 nm / 540 nm. 12. Time. 30 min. Incubation at room temperature. 13. Detector. Fluorescence. (Read 4), Ex/Em = 480 nm / 540 nm. NOTES (numbers refer to Sequence numbers above; values are from representative experiments) 1. Medium-binding black solid-bottom Greiner plates (789176-F). Dispense 3 uL of [1x] 250 nM Rap1B-BODIPY-GDP, and 50 uM GDP into columns 1 to 48. 2a. Control compound cAMP (6,572 uM, column 3, rows 1 to 32) single pin-transferred for a [final] of 50 uM. 2b. […]
In general terms: A counterscreen serves to expose hits that act by an unwanted route or on another target.
On to `O=C1NC(=S)N(c2ccccc2)C(=O)/C1=C/c1ccco1`, for which the Potency entry is “inactive”. For `O=C(c1cc(Cl)cc(Cl)c1)N1Cc2ccccc2-n2nncc2C1`, the activation was 5.77% [at 30.8 µM]. Still for that read-out and setting: as for `O=C1NC(=O)N(Cc2ccco2)C(=O)/C1=C\c1ccc(-c2ccc(F)cc2)o1`, the figure is 11.1% [at 30.8 µM]. With `CCOC(=O)[C@]12Cc3cc(Cl)ccc3[C@H]1N(CC(=O)OC)C(=O)c1ccccc12`, the Potency entry is “inactive”. Take `CC(=O)C1C2c3ccccc3OC1(C)N=c1s/c(=C/c3cn(C)nc3C)c(=O)n12` (stereo not given): the Potency result was “inactive”. In the case of `O=c1nc(/C=C/c2ccc(Cl)cc2Cl)cc(C(F)(F)F)[nH]1`, the activation is 4.81% [at 30.8 µM]. As to `c1ccc(C(c2ccccc2)c2cccnc2)cc1`, the Potency entry is “inactive”. Regarding `COc1ccc(N2C(=O)/C(=C/C=C/c3ccccc3[N+](=O)[O-])C(=O)NC2=S)cc1`, the activation is 4.75% [at 30.8 µM]. With `CCCCC/C(=N/O)c1c(C)[nH]c2ccccc12`, the Potency entry is “inactive”. `COc1ccc(OCC(=O)N2CCN(CC3CC4C=CC3C4)CC2)cc1` (stereo not given): the activation was 5.29% [at 30.8 µM].

On to `NC(=O)c1ccc(N=Cc2c(O)n(Cc3ccco3)c(=O)[nH]c2=O)cc1`, for which the Potency result was “inactive”. Same read-out and setting: as for `COP(=O)(/C=C(\Cl)c1ccccc1)/C=C(\Cl)c1ccccc1`, the entry is “inactive”; as for `COC(=O)C1=C(c2cc3ccccc3s2)C[C@@H]2CC[C@H]1N2C(=O)NCc1ccc(C(F)(F)F)cc1`, “inactive”; as for `COC1C(OC(=O)c2ccc(C)[nH]2)C(O)C(Oc2ccc3c(O)c(NC(=O)c4ccc(O)c(CC=C(C)C)c4)c(=O)oc3c2Cl)OC1(C)C` (stereo not given), “inactive”. On the same count and under the same terms, as for `O=c1[nH]c(=S)n(-c2ccc(Cl)cc2)c(O)c1C=Nc1ccc(N2CCOCC2)cc1`, the entry is “inactive”. With `Cc1ccc(C)c(Cn2c(C(=O)O)c(C=O)c3ccccc32)c1`, the activation was 9.64% [at 30.8 µM]. As for `CCOC(=O)[C@]12Cc3cc(OC)ccc3[C@H]1N(C1CCCCC1)C(=O)c1ccccc12`, the Potency result was “inactive”. Take `Cn1cccc1/C=C1\C(=O)NC(=O)N(Cc2ccco2)C1=O`: the activation was 7.31% [at 30.8 µM]. Turning to `CC(C)CCn1c(=O)c(C(=O)Nc2ccccc2S(N)(=O)=O)c(O)c2ccccc21`, the Potency entry is “inactive”. Same read-out and setting: the result for `Clc1cc(Cl)c(-c2cc(Cl)c(Cl)cc2Cl)cc1Cl` reads “inactive”. With `COc1ccc(-n2nnnc2C(c2ccccc2OC(F)(F)F)N2CCC(n3c(=O)[nH]c4ccccc43)CC2)cc1` (stereo not given), the activation is 2.08% [at 30.8 µM]. Turning to `Cc1cc(C=C(C#N)C#N)ccc1N1CCCC1`, the Potency was 28.2 µM (active). `CCCCn1c(O)c(C=NCCN2CCCCC2)c(=O)[nH]c1=O`: the Potency result is “inactive”. Take `O=[N+]([O-])c1ccc(CN2CC=C(c3ccccc3)CC2)cc1`: the activation was 8.24% [at 30.8 µM].

Regarding `Cc1cccc(N2C(=O)NC(=O)/C(=C\c3cccn3-c3ccc(Cl)cc3)C2=O)c1`, the Potency result was “inactive”. On the same count and under the same terms, the result for `CCN(CC)c1ccc(N=Cc2c(O)n(CCC3=CCCCC3)c(=O)[nH]c2=O)cc1` reads “inactive”. Still for that read-out and setting: the result for `Oc1c(Cl)cccc1Cc1cc(Cl)cc(Cl)c1O` reads “inactive”. Same read-out and setting: the result for `Cn1ncnc2c(=O)n(C)c(=O)nc1-2` reads “inactive”; that for `Cn1cccc1/C=C1/C(=O)NC(=O)N(Cc2ccccc2)C1=O`, “inactive”; that for `CCOC(=O)C1CCCN(c2ccc([N+](=O)[O-])c3nonc23)C1` (stereo not given), 39.8 µM (active). Turning to `O=C(OC1CCN(CCCl)CC1)C(c1ccccc1)c1ccccc1`, the activation was -1.7% [at 30.8 µM].

Regarding `O=[N+]([O-])c1ccc(N2CCCCCC2)c2nonc12`, the Potency was 25.1 µM (active).

For `O=C(c1cc(-c2ccc(Cl)cc2)n(-c2ccc(Cl)cc2Cl)n1)N1CCOCC1`, the Potency entry is “inactive”. Same read-out and setting: the result for `CCc1nc2ccccc2c(=O)n1-c1ccccc1OC` reads “inactive”; that for `Cc1cc(C=C2C(=O)NC(=S)NC2=O)c(C)n1C1CCCC1`, “inactive”.

For the compound `O=C1NC(=O)N(Cc2ccc(F)cc2)C(=O)/C1=C\c1ccc([N+](=O)[O-])s1`, the Potency is 22.4 µM (active).

As to `O=C1NC(=O)N(Cc2ccco2)C(=O)/C1=C/C=C/c1ccco1`, the activation was -8.64% [at 30.8 µM]. For `CCN1/C(=C/C=C/C2=[N+](CC)c3ccccc3C2(C)C)C(C)(C)c2ccccc21`, the Potency was 10 µM (active).

As for `Cc1ccc(N2C(=O)NC(=O)/C(=C\C=C\c3ccco3)C2=O)cc1C`, the Potency entry was “inactive”. Same read-out and setting: the result for `Cn1cccc1/C=C1\C(=O)NC(=O)N(Cc2ccccc2Cl)C1=O` reads “inactive”.
